Experimental data published in PubChem BioAssay (NCI).
Compounds without any hit were thinned out: in the full panel of roughly 83,000, 20% have a hit.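 Activity criterion: percent growth below 10, measured after cells in 96-well plates were exposed to a single compound concentration for 48 hours.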 Active and inactive are the calls of the source.

The molecules below were run on T-47D breast (assay: NCI-60 one-dose screen, 48 h (100 = growth as untreated, 0 = no growth, -100 = all killed)). Conditions: 10 µM unless noted.

Structure (SMILES)	growth
CC(=O)OC[C@@]1(C)C2CC[C@]3(C)C(CC=C4C5CC(C)(C)CC[C@]5(C(=O)Nc5ccc(F)cc5)CC[C@]43C)[C@@]2(C)C[C@@H](OC(C)=O)[C@@H]1OC(C)=O (stereo partly specified)	30.7% (inactive)
CC1(C)CC[C@]2(C(=O)O)CC[C@]3(C)C(=CCC4[C@@]5(C)C[C@@H](O)[C@@H]6OC(c7ccccc7Br)OC[C@@]6(C)C5CC[C@]43C)C2C1 (stereo partly specified)	20.4% (inactive)
Nc1nc(C(F)(F)F)cs1	99.4% (inactive)

The molecules below were run on BT-549 breast in the same assay as above. Conditions: 10 µM unless noted.

Structure (SMILES)	growth
CC1(C)CC[C@]2(C(=O)O)CC[C@]3(C)C(=CCC4[C@@]5(C)C[C@@H](O)[C@@H]6OC(c7cccc(Br)c7)OC[C@@]6(C)C5CC[C@]43C)C2C1 (stereo partly specified)	44.4% (inactive)
CCOC(=O)/C=C/c1cccc2c1C(=O)NC(C)(c1cc3cc(Br)ccc3oc1=O)N2 (stereo unspecified)	-66.3% (active)
COc1cc(OC)c2c3nc4cc(C)c(C)cc4nc3n(CCN(C)C)c2c1	78.9% (inactive)
COc1ccc(N2N=C(c3ccc4c(c3)OCO4)CC2c2cccc(NC(=O)CCCNS(=O)(=O)c3ccc(F)cc3)c2)cc1 (stereo unspecified)	97.3% (inactive)
Cc1ccc(NC(=O)CN2CCN(c3ncnc4c3cnn4-c3ccccc3)CC2)cc1	85% (inactive)
CN(C)CCn1c2ccccc2c2nc3cc4ccccc4cc3nc21	52.8% (inactive)
Cc1ccc(C2CC(c3ccc(S(=O)(=O)NCCNc4nc(Nc5ccc(F)cc5)nc(N(C)C)n4)cc3)=Nc3c(N)nc(N)nc3N2)cc1 (stereo unspecified)	58% (inactive)
O=c1onc(-c2cc3ccccc3nc2Cl)n1-c1cccc2ccccc12	28.5% (inactive)
